Assay results: ChEMBL document CHEMBL3988442, “University of Dundee, Small-Polar-MMV Screening Library” (2021)
For some assays here: Results with a measured potency or affinity are listed apart.

Key:
Set-up in all cases: scale not given: direction of the effect not stated beside the values
[1] = target: Protein translocase subunit SecA (Escherichia coli (strain K12)) (UniProt P10408); assay: Assay to Identify E. coli SecA ATPase Inhibitors; format: functional; conditions: 30 µM
[2] = target: T1, Ubiquitin-activating enzyme e1, putative (Leishmania donovani (strain BPK282A1)) (UniProt E9BSI1); assay: Leishmania donovani Ubiquitin Activating Enzyme (LdE1); format: functional; conditions: 30 µM
T1 sequence (whole entry): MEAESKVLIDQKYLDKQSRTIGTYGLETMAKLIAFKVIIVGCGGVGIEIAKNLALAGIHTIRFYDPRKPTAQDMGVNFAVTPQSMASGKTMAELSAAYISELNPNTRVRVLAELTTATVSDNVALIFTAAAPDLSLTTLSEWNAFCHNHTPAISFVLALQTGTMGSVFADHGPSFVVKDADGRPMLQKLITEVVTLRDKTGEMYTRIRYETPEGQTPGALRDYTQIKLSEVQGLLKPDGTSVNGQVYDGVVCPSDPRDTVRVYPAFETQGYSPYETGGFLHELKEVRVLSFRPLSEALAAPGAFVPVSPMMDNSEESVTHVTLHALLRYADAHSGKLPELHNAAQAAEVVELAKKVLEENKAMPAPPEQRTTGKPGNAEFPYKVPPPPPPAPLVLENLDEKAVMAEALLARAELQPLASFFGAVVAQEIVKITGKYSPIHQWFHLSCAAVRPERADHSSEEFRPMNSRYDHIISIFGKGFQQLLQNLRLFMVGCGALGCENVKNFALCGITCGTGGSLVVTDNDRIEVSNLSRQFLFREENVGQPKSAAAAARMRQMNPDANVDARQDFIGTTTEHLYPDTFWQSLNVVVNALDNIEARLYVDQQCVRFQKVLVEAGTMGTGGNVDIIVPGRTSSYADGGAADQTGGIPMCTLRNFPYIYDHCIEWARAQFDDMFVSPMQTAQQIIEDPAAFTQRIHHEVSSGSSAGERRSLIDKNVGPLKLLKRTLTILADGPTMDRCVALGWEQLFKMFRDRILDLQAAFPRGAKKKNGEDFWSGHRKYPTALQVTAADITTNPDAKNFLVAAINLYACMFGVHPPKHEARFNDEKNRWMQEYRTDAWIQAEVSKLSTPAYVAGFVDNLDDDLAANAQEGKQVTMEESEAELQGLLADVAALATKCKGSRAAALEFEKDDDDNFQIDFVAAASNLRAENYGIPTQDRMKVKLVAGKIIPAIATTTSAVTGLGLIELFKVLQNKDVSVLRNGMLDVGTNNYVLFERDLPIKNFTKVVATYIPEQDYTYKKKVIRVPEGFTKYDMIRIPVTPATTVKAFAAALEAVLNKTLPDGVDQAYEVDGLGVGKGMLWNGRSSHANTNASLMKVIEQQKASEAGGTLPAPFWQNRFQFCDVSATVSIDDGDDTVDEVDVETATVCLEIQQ

[3] = target: AMP-activated protein kinase, AMPK (Homo sapiens) (UniProt P54646+O43741+P54619+Q9UGJ0+Q9Y478+Q13131+Q9UGI9); assay: AMP-dependent Kinase enzyme assay. An in vitro enzyme assay that detects ADP turnover that is directly proportional to AMPK activity. This uses naive AMPK that is activated during the assay with MK-8722; format: functional; conditions: 30 µM
[4] = target: Sialic acid-binding Ig-like lectin 9 (Homo sapiens) (UniProt Q9Y336); assay: Hs-Siglec9 ALPHAscreen SOP 20170721; conditions: 10 µM
Trypanosoma cruzi = assay: Trypanosoma cruzi phosphomannomutase and mannose-1-phosphate guanylyltransferase assay; format: functional; conditions: 10 µM
[5] = target: T2, Arginase-2, mitochondrial (Homo sapiens) (UniProt P78540); assay: in vitro enzyme assay to detect the production of urea directly proportional to the activity of Arginase II; format: functional; conditions: 33.3 µM; note: in the data most compounds retested in dose-response had high values
T2 sequence (whole entry): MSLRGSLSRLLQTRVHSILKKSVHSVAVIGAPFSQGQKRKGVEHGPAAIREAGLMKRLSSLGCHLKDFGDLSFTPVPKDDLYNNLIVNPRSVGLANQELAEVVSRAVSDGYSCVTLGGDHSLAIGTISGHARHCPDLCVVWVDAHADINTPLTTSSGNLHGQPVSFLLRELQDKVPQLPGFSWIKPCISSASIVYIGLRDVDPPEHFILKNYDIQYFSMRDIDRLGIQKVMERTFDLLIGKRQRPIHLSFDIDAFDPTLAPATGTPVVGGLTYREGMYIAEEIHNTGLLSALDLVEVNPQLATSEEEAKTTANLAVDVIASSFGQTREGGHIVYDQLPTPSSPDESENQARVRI

[6] = target: T3, Proteasome subunit beta (Trypanosoma cruzi) (UniProt O96673); assay: Trypanosoma cruzi proteasome chymotrypsin-like activity (TcProtChymo) assay.; note: in the data most compounds retested in dose-response had high values; format: functional; conditions: 9.37 µM
T3 sequence (whole entry): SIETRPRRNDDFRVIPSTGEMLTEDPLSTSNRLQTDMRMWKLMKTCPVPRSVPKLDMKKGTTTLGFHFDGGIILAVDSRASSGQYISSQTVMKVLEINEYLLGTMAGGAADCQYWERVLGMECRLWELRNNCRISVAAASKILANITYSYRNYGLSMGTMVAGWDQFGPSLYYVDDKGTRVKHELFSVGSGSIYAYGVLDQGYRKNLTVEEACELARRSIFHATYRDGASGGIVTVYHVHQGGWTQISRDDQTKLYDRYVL

Homo sapiens = species on record: Homo sapiens; assay: To identify inhibition of the IFN signalling (Jak-Stat) pathway via expression of an eGFP reporter gene under the control of an IFN-stimulated response element (ISRE) containing MxA promoter.; format: functional; conditions: 30 µM
[7] = target: T4, Tyrosyl-tRNA synthetase, putative (Trypanosoma cruzi (strain CL Brener)) (UniProt Q4DSP6); assay: Trypanosoma cruzi tyrosyl tRNA synthetase (TcYRS) _High Tyrosine SOP; format: functional; conditions: 30 µM; note: in the data most compounds retested in dose-response had high values
T4 sequence (whole entry): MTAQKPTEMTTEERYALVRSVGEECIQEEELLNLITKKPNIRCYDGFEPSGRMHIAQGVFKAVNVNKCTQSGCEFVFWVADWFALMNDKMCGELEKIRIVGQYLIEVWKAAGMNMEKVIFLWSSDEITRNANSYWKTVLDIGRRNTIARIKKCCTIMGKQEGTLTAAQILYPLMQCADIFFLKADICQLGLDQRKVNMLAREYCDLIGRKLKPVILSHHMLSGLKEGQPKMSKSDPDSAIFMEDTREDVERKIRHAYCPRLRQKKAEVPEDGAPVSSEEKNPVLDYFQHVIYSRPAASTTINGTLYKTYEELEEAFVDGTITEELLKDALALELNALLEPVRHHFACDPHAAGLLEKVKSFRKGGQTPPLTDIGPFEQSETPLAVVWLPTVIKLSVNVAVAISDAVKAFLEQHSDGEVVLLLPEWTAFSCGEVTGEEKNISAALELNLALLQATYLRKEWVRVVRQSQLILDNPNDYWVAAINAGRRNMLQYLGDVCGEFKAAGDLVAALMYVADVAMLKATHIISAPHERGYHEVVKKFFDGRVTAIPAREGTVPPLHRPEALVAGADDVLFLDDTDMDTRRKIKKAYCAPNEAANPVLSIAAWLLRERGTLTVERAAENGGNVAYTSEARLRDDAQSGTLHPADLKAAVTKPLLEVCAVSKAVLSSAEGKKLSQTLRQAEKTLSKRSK

[8] = target: T4, Tyrosyl-tRNA synthetase, putative (Trypanosoma cruzi (strain CL Brener)); assay: Trypanosoma cruzi tyrosyl tRNA synthetase (TcYRS) SOP; format: functional; conditions: 30 µM
[9] = target: Chromo domain-containing protein 1 (Saccharomyces cerevisiae (strain ATCC 204508 / S288c) (Baker's yeast)) (UniProt P32657); assay: ScCHD-1 Enzyme Inhibition Assay; format: functional; conditions: 30 µM; note: in the data most compounds retested in dose-response had high values
Chain of Chromo domain-containing protein 1 (Saccharomyces cerevisiae (strain ATCC 204508 / S288c) (Baker's yeast)) (P32657 whole entry, the tested form may be a part): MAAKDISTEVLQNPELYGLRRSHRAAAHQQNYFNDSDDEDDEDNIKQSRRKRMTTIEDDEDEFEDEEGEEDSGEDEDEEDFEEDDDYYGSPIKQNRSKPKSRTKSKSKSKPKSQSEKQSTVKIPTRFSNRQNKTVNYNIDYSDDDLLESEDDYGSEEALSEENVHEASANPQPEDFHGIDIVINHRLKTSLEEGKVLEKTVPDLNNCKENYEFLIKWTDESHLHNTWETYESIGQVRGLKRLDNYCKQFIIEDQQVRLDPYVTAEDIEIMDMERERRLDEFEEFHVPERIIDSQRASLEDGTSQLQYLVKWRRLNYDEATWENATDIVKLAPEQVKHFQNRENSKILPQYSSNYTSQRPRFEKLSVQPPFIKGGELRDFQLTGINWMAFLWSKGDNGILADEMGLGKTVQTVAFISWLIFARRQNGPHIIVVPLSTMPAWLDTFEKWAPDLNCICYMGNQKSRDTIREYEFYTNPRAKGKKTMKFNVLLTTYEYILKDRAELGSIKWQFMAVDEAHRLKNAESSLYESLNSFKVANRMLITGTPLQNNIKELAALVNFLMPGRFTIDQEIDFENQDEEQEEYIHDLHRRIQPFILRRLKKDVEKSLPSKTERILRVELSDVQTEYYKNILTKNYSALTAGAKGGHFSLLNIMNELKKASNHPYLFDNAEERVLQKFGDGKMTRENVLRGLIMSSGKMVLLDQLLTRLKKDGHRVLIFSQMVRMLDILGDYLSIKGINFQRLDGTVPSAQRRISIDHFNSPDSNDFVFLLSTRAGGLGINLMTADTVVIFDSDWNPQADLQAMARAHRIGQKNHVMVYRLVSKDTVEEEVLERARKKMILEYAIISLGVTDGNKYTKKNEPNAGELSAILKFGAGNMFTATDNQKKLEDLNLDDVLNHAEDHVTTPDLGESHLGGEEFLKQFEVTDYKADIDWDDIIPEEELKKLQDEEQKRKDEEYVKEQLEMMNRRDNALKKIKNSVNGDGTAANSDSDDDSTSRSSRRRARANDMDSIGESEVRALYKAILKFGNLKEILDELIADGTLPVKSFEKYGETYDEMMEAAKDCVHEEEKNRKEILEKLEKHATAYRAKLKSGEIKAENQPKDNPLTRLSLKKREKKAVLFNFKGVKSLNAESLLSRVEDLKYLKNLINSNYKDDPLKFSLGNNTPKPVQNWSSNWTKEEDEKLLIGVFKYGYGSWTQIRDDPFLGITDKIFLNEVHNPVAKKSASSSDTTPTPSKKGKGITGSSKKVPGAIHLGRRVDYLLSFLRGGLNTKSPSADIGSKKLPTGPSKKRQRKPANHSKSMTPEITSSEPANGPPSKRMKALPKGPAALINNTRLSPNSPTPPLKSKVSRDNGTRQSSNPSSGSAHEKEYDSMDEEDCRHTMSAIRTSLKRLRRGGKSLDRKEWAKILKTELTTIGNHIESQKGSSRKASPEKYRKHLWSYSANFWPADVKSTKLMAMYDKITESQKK

Chain of Protein translocase subunit SecA (Escherichia coli (strain K12)) (P10408 whole entry): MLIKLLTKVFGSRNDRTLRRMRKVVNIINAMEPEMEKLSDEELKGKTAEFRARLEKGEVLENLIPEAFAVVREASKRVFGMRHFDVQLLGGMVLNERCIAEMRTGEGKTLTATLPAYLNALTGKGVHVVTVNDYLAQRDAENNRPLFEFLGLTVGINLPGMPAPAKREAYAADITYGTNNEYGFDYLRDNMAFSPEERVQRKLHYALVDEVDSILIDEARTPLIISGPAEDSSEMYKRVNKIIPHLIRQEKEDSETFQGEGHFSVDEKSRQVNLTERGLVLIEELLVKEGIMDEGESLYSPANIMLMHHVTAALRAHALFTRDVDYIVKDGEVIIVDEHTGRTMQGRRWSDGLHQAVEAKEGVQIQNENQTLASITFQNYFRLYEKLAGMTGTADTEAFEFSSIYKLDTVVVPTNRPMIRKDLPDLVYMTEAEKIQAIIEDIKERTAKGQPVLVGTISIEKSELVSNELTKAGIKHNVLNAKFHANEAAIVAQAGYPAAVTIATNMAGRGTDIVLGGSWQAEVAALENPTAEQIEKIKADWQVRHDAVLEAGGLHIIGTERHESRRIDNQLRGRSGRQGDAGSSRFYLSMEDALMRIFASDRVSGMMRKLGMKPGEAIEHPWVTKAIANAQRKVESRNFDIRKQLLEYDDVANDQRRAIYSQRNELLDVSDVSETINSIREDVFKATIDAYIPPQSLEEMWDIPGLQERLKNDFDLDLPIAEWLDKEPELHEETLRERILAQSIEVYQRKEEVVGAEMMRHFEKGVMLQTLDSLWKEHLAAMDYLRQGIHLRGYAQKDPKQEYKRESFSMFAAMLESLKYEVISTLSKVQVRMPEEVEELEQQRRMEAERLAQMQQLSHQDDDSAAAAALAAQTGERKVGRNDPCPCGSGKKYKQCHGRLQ
Chain of Sialic acid-binding Ig-like lectin 9 (Homo sapiens) (Q9Y336 whole entry): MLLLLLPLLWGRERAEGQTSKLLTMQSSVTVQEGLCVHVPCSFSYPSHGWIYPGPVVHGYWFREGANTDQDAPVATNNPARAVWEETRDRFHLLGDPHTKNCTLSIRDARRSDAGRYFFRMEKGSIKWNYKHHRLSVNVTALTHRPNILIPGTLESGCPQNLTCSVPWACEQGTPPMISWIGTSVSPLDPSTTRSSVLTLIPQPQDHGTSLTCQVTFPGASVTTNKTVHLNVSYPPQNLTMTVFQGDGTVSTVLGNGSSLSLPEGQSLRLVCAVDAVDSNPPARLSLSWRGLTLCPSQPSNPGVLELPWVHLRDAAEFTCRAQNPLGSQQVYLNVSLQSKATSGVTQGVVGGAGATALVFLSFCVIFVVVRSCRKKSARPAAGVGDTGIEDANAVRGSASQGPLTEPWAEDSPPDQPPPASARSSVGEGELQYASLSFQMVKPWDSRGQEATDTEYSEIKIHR

| SMILES | Percent Effect [1] | Percent Effect [2] | Percent Effect [3] | Percent Effect [4] | Percent Effect (Trypanosoma cruzi) | Percent Effect [5] | Percent Effect [6] | Percent Effect (Homo sapiens) | Percent Effect [7] | Percent Effect [8] | Percent Effect [9] |
| --- | --- | --- | --- | --- | --- | --- | --- | --- | --- | --- | --- |
| CCOCC1CN(S(C)(=O)=O)Cc2cnn(C)c21 (stereo unspecified) | -0.898% | 16% | -7.73% | 10.1% | 5.79% | -43.9% | 10.8% | -2.61% | 4.17% | 12.5% | -7.93% |
| CN1CCOC(CNCc2cccc(OCC(F)(F)F)c2)C1 (stereo unspecified) | -3.56% | 5.06% | -19.3% | 12.1% | -1.79% | 0.38% | -6.31% | 0.0497% | 4.43% | 1.27% | -2.57% |
| Cc1ccc(CC(=O)N2CSCC2C(=O)N(C)Cc2ccco2)o1 (stereo unspecified) | -2.18% | 2.63% | 17.7% | -8.06% | -2.89% | 3.24% | 7.02% | -5.97% | 3.45% | 1.24% | -0.996% |
| COc1cccc(CNCCc2cc(F)cc3c2OCOC3)c1 | -2.14% | 1.39% | -14.2% | 27% | 6.51% | 3.53% | 8.42% | 1.36% | 0% | 5.13% | -4.8% |
| O=C(NCc1cccnc1-n1cccn1)C1CC(=O)N(CC2CC2)C1 (stereo unspecified) | 1.42% | -2.6% | 12.9% | -3.81% | -3.43% | 7.37% | 2.99% | 18.6% | -0.952% | -2.35% | -13.5% |
| CN(C)C(=O)N1CCOCC2(CCN(c3ncccn3)C2)C1 (stereo unspecified) | -4.78% | 8.11% | -5.27% | 28.6% | 6.35% | -1.24% | 5.75% | -36.2% | 6.45% | 11.1% | -5.72% |
| Cc1cnn(CCNCc2nc(COc3ccc(F)cc3)no2)c1 | -2.17% | 2.63% | 1.92% | 0.726% | 0.94% | 1.92% | 12.7% | 11.9% | 4.41% | -29.3% | -8.97% |
| N#Cc1ccccc1C(=O)N1CCC2(CC(=O)NC2=O)C1 (stereo unspecified) | 0.342% | 10.8% | 0.526% | 4.48% | -5.21% | -2.38% | 14% | 14.1% | 4.76% | 4.88% | -3.81% |
| CS(=O)(=O)N[C@@H]1CN(C(=O)c2ccccn2)[C@@H]2CCCO[C@@H]21 | -5.18% | 5.41% | 4.88% | 2.32% | -0.489% | 2.87% | 18.4% | -7.84% | 4.32% | 7.69% | -0.379% |
| CC(C)(C)c1nc(CN2CCCC(Cn3cncn3)C2)cs1 (stereo unspecified) | -0.434% | 21.6% | -0.165% | -3.27% | 5% | -17.6% | 10.6% | 3.9% | 1.48% | 18.5% | -8.38% |
| Cc1cccc2[nH]c(C3CCN(C(=O)c4ccnn4C)CC3)nc12 | -4.98% | 7.79% | 3.06% | 3.85% | -4.62% | -23.4% | 15.1% | 2.04% | 9.68% | 13.6% | -3.54% |
| COc1ccc(C2OC(COc3ccccc3Br)=NN2C(C)=O)cc1 (stereo unspecified) | -1.41% | 13% | -0.88% | -8.22% | -5.23% | 3.23% | 9.22% | 4.18% | 0% | 1.28% | -8.68% |
| COCCN1C[C@@H]2CCCO[C@@H]2[C@H](N(C)Cc2ccco2)C1 | -2.66% | 10.7% | 1.93% | -6.59% | 2.56% | 50.6% | 11% | 16.7% | 7.45% | 16.7% | -2.07% |
| CC(C)NC(=O)NCCCc1cc(N)n(-c2ccccc2)n1 | -2.64% | 5.48% | -7.43% | 15.8% | 5.09% | -6.82% | 24.8% | 14.3% | 5.38% | 17.5% | -8.17% |
| OC(CN1CCOCC1)c1ccc(OC(F)(F)F)cc1 (stereo unspecified) | -5.02% | 2.7% | 35.5% | -1.38% | 0.283% | 0.401% | 4.32% | 1.68% | 6.4% | 13.6% | -7.59% |
| CCc1ccc(C(=O)O)cc1S(=O)(=O)Nc1ccc(F)c(C#N)c1 | -2.04% | -2.7% | -11.6% | 10.6% | 3.87% | -0.802% | 1.08% | 7.96% | -2.46% | 1.24% | -2.76% |
